To fix the notation:
T1: UNK ZnF1-3 (human, UniProt Q9C0B0 31-174)
T1 sequence: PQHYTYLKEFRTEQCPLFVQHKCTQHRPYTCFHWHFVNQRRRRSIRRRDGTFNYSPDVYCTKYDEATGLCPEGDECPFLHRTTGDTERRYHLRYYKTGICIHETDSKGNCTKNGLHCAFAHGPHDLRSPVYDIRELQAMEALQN

B1: chr19:47150976:47150977:-_ENSG00000197380_ENST00000391916|hu_hu|motif|central (ssRNA)
RNA: GGGAGUUCUACAGUCCGACGAUCACUGGGGAGUCACCAUCGUCAUAAUAAAUACAGUAAUUUUAAAAAAGAAAAAAAAUACGGGAUUGGAACAGCUGAGGGUCAUCAGGCUUCCCCCAUUCCCUCUCACAGGGAGUGGGGGUCCAACAGAGGAUUGAGCAUCA
B2: chr2:202488911:202488912:-_ENSG00000155755_ENST00000286196|hu_mus|hu_hu_hu_mus_False|1_18 (ssRNA)
RNA: GGGAGUUCUACAGUCCGACGAUCAUUGAAACAUUUUUCAUAAUCUCCAGUAGCAUUUCAGCAUUAUGUAACAAAAGCUCAAUUGUAAAUACAUGUAUCUUAUAAAAAUACACUUAAAUUUAAAAACGGGGAGCGCACAAAUACCAACAGAGGAUUGAGCAUCA
B3: chr2:27806210:27806211:+_ENSMUSG00000026837_ENSMUST00000028280|mus_mus|FALSE|FALSE (ssRNA)
RNA: GGGAGUUCUACAGUCCGACGAUCUGUGGUUUCUCUGGCAGCUUCCACUGGCUUCUGAGUAGGGGCAGGCUCCUUUCCCGGGUCUUCAGGGUCUUCAUAAUAUGGAUACUCAUAGUAAUAGGUCUCACCCUCUCCUUCUGGGUACAACAGAGGAUUGAGCAUCA
B4: chr2:202488911:202488912:-_ENSG00000155755_ENST00000286196|hu_mus|hu_hu_hu_mus_False|8_18 (ssRNA)
RNA: GGGAGUUCUACAGUCCGACGAUCAUUGAAACAUUUUUCAUAAUCUCCAGUAGCAUUUCAGCAUUAUGUAACAAAAGCUCAAUUGUAAAUACAUGUAUCUUAUAAAAAUACACUUAAAUUUAAAAACAAAAAUGGGAGGCGCCACAACAGAGGAUUGAGCAUCA
B5: chr2:202488911:202488912:-_ENSG00000155755_ENST00000286196|hu_mus|hu_hu_hu_mus_False|18_48 (ssRNA)
RNA: B4 RNA with U93C, G94A, A96G, A127G, A128G, A129G, A130G, U132G, G133C, G135C
B6: chr1:229631779:229631780:-_ENSG00000069248_ENST00000261396|hu_hu|motif|central (ssRNA)
RNA: GGGAGUUCUACAGUCCGACGAUCUAAUUCCCAUUUACUGAUGUUUGAACUCGUCAGGCUAUAAAAGCUUGAUCUCUCUCGGUCCCAGAGAACACUUGAAAGUGUGAGAUCACUACUAGGAGAUAAAAUUCCAAAAAGAGAAGACAACAGAGGAUUGAGCAUCA
B7: chr2:202488911:202488912:-_ENSG00000155755_ENST00000286196|hu_mus|hu_hu_hu_mus_False|8_8 (ssRNA)
RNA: B4 RNA with U118A, U119A, U120C, A122C, A123G, A125G, C126U

Residue numbers refer to the chain shown, from its start. The full ranking holds about 24,000 sequences; the median of “enrichment r” is about 0.99, and the highest 2% start at about 3.7. For the sample, the highest values were picked, then their nearest neighbours and some sequences at random.

This experiment has as its target T1, UNK ZnF1-3. Nature of the experiment: nsRBNS (natural sequence RNA bind-n-seq); RBNS binding buffer (assumed for nsRBNS): 25 mM Tris pH 7.5, 150 mM KCl, 3 mM MgCl2, 0.01% Triton X-100, 500 ug/ml BSA, 20 U/ml SUPERase-In, 4 C; UNK is unkempt and MSI1 is Musashi-1; names of the RNAs are library labels; protein concentration not given here; high values mean tight binding.
The molecule B1 showed a binding signal of 6.05 enrichment R.

Consider B2, for which the binding signal stood at 3.65 enrichment R.

As for B3, the binding signal was 0.892 enrichment R.

Molecule B4 registered a binding signal of 6.76 enrichment R.

Molecule B5 returned a binding signal of 3.69 enrichment R.

B6 yielded a binding signal of 1.07 enrichment R.

For the molecule B7, the binding signal came out at 0.957 enrichment R.

For the origin of these results see publication PMC12136788.
